AI-2 QS mod = modulators of Vibrio harveyi AI-2 quorum sensing system; AID 2094; Vibrio harveyi JMH597 AI-2 luminescence/OD600 ratio, 9 h; active compounds read low; strain lacks LuxN and CqsS sensors; 0 = neutral-control median; activity change, % at 7.5 µM; 300,000 compounds, 0.4% hits; in the data active means activity change below about -75%, passing the limit was not always enough;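 further: luminescence divided by OD600 gain over 9 h not by final OD600 alone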
ALR inh = inhibitors of human sulfhydryl oxidase ALR | inhibition, % (no concentration beside the values) | purified ALR, DTT oxidation, H2O2 HRP-luminol luminescence | P55789 | 290,000 compounds, 3.8% hits;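 active means mean replicate inhibition above about 79%, with every replicate also reaching it, limit read from the data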
PREPL inh = inhibits the human prolyl oligopeptidase-like enzyme | 320,000 compounds, 0.68% hits | recombinant PREPL, fluorescence polarization activity-based probe | Q4J6C6 | inhibition, % at 5.96 µM; in the data active means inhibition above about 43%;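 further: 0% = enzyme with DMSO and 100% = wells lacking enzyme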
CHT PAM = human CHT allosteric activation; CHT-expressing cells, membrane potential dye, choline EC20; active compounds read high; LV-AA mutant CHT in HEK293 cells; AID 488977; 310,000 compounds, 0.49% hits; B-score at 10 µM;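 active means initial fluorescence not abnormally high and integrated response B-score, plate-corrected, over 3 SD above library mean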
Target sequence (Q9GZV3 whole entry, looked up): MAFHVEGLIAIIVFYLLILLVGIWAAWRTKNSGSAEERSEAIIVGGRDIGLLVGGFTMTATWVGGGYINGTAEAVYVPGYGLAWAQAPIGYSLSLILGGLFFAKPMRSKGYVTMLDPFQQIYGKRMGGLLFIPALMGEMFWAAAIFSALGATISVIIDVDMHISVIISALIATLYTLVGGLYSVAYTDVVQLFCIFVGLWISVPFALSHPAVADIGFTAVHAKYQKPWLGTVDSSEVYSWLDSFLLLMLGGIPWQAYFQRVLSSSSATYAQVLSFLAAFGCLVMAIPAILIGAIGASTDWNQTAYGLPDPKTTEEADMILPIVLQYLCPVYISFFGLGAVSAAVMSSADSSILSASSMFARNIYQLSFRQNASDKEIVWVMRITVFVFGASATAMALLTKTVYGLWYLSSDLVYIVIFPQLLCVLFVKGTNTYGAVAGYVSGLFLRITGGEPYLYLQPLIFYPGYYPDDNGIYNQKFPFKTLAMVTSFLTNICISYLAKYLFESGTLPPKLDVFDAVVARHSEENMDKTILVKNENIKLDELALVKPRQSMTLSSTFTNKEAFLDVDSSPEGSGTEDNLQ
CHT block = inhibits the human high affinity choline transporter; CHT-expressing cells, membrane potential dye, choline response; active compounds read low; B-score at 10 µM; 310,000 compounds, 0.86% hits;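 active means B-score over 3 SD under the library average, and starting fluorescence ratio not unusually high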;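 further: choline stimulus applied at its EC90 after an EC20 pre-addition; B-score computed on integrated fluorescence ratio after choline addition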
* hit, by the source's call; i = inactive; ? = inconclusive; / = no result shown. The list is not random: actives were taken first. Their share in the collection is about 5%.

SMILES	AI-2 QS mod	ALR inh	PREPL inh	CHT PAM	CHT block
COC(=O)COc1cccc2c(=O)n(CC(=O)N3CCCc4ccccc43)ccc12	-2	89*	0	i	i
COc1cc(OC)cc(-c2c(C#Cc3ccsc3)c3cc(-c4ccc5c(c4)OCCO5)ccc3n2C)c1	/	-6	23	/	/
COCCn1nnnc1C(c1ccccc1)N1CCN(C(=O)c2ccco2)CC1 (centres undefined)	12	0	-6	i	i
Cc1[nH]c2ccccc2c1/C=N/NC(=O)c1cccc([N+](=O)[O-])c1	15	3	22	i	i
Cc1cccc(N=Nc2c(N)n[nH]c2N)c1	17	93*	2	i	i
N#CC1=C(N)NC(=S)C(C(N)=O)C1c1ccccc1F (centres undefined)	24	84*	-9	i	i
Cc1nnc(SCC(=O)Nc2ccccc2)c2ccccc12	-6	99*	5	i	i
CCCNC(=O)C(Cc1cccc(C#N)c1)NC(=O)c1ccc(C#N)cc1 (centres undefined)	/	-6	-1	/	/
CCOC(=O)CN(C(=O)CSc1nnc(CNc2ccc(C)cc2C)o1)c1ccccc1	9	96*	21	i	i
Cc1occc1C(=O)NNC(=S)Nc1cccc([N+](=O)[O-])c1	11	98*	13	i	i
O=C1c2ccccc2C(=O)N1/N=C/c1ccc(Oc2ccc([N+](=O)[O-])cn2)cc1	10	-10	14	i	i
Cc1ccc(C2C(/C=C3/SC(=S)NC3=O)=C(c3cccs3)Oc3ccccc32)cc1 (centres undefined)	43	99*	7	i	i
COc1cccc(/C=N/NC(=O)C(=O)NCc2cccnc2)c1O	16	32	6	i	i
CC(C)(C)C(=O)Nc1ccc(N2CCCC2)cc1	42	49	7	i	i
Cc1ccc(-c2[nH]c3ccccc3c2C(C[N+](=O)[O-])c2ccco2)cc1 (centres undefined)	?	94*	0	i	i
CCNC(=O)Oc1ccc(-c2csnn2)cc1	9	99*	8	i	i
CCc1ccc(/C=C2\SC(=S)N(CCCC(=O)Nc3ccccc3C(=O)O)C2=O)cc1	18	97*	7	i	i
S=c1[nH]nc(Cc2noc3ccccc23)n1-c1ccccc1	13	86*	23	i	i
O=C(NCCS(=O)(=O)N1CCN(c2ccc(F)cc2)CC1)C12CC3CC(CC(C3)C1)C2	18	-9	12	i	i
COc1cccc(C2NC(CCSC)(C(=O)O)C3C(=O)N(C(C)C)C(=O)C23)c1O (centres undefined)	21	98*	-4	i	i
N#Cc1ccc(NC(=O)CSc2nc3[nH]c(=O)cc(O)c3s2)cc1	/	99*	22	/	/
COc1ccc(-c2ccc(SCC(=O)NC3CCCC3)nn2)cc1OC	14	-11	4	i	i
COc1ccc(Cc2nnc(SCC(=O)Nc3ccc(C)cc3)n(N)c2=O)cc1	-42	-5	7	i	i
Fc1ccccc1-n1cc(-c2ccccc2)[nH]c1=S	23	93*	7	i	i
N=c1n(CCN2CCCCC2)c2ccccc2n1CC(O)COc1ccccc1 (centres undefined)	38	-1	33	7.2*	i
SMILES	AI-2 QS mod	ALR inh	PREPL inh	CHT PAM	CHT block
COc1ccc2[nH]cc(C(=O)CNc3nc(C)cs3)c2c1	19	81*	20	i	i
COc1ccc(S(=O)(=O)CCC(=O)N2CCN(c3ccc([N+](=O)[O-])cc3)CC2)cc1	12	3	-8	i	i
Oc1cccc(/C=N/NC(=S)Nc2cccnc2)c1O	-84*	90*	5	i	i
CCc1ccc(/C=N/Nc2ncnc3nc[nH]c23)cc1	20	81*	12	i	i
COc1cc2c(ccc3cc(OC)c(OC)c(O)c32)cc1O	29	99*	20	i	i
COc1ccccc1NS(=O)(=O)c1ccc(C)c(C(=O)NCc2cccnc2)c1	/	-2	3	/	/
N/C(=N\OC(=O)Cc1ccc([N+](=O)[O-])cc1)c1cccc(Br)c1	-59	99*	0	i	i
Cc1ccc(NC(=O)CNCc2cccs2)c(Br)c1	-3	0	/	i	i
COc1cccc(NC(=O)CSc2nc(=O)n(CCN(C)C)c3c2CCCC3)c1	13	97*	-9	i	i
O=C(CSc1nnc(C2CC2)n1-c1ccccc1)Nc1ccc(N2CCOCC2)cc1	55	98*	5	i	i
Cc1ccc(C(C2=C(O)CC(C)(C)CC2=O)C2C(=O)CC(C)(C)CC2=O)o1 (centres undefined)	12	97*	11	i	i
CC(C)CC(=O)Nc1cccc(NC(=O)CC(C)C)n1	18	/	5	i	i
Cc1ccc(Sc2ncccc2C(=O)NCc2cc([N+](=O)[O-])ccc2O)cc1C	11	89*	/	i	i
CCN(CC)CCCN=C1N[C@@H](c2cccc(C(F)(F)F)c2)C(C(=O)OC)=C(C)N1CC	/	7	18	/	/
Oc1ccc(C(=S)N2CCCCCC2)cc1	13	8	4	i	i
Cc1cccc(C2CN(C)CCc3c2cc(O)c(O)c3Cl)c1 (centres undefined)	/	98*	7	i	i
Cc1cc2oc3cc(NCCC4CCCN4C)ccc3c(=O)c2cc1C (centres undefined)	10	91*	22	i	i
C/C(=N\NC(=O)C1(C)CC1(Br)Br)c1cccc(NC(=O)c2ccc(C)o2)c1 (centres undefined)	24	0	-4	i	i
Oc1ccc(/C=N/N(c2ccccc2)c2ccccc2)c(O)c1O	27	/	19	i	i
COc1cc(C(=O)OCC(=O)Nc2cccc(S(=O)(=O)N3CCOCC3)c2)ccc1OCC(C)C	20	3	4	i	i
Cn1cnc([N+](=O)[O-])c1SCC(=O)NN	27	88*	-4	i	i
CC/C(=N\NC(=O)c1nnn(-c2nonc2N)c1CN(C)c1ccccc1)c1ccccc1	23	0	6	i	i
Cc1cccn2c(=O)nc(SCC(=O)NCc3ccccc3)nc12	10	-11	-5	i	i
COc1cccc(C(=O)N2CCCN(C)CC2)c1OC	18	-13	-3	i	i
CC(C)N(Cc1ccccc1)C(=O)COC(=O)c1ccc(O)cc1	/	/	-3	/	/
CCC(C)Nc1nc(-c2ccc3c(c2)NC(=O)CO3)cs1 (centres undefined)	23	98*	1	i	i
O=C(C1CCC(=O)N1Cc1ccccc1Cl)N1CCN(c2ccc(F)cc2)CC1 (centres undefined)	9	97*	23	i	i
Cc1cc(NCCCN2CCOCC2)n2ncc(-c3ccccc3)c2n1	22	9	12	i	i
COC(=O)/C(C#N)=C/c1c[nH]c2ccccc12	17	-7	-4	i	i
CSc1nc(-c2ccco2)nn1C(=O)c1ccco1	-8	29	2	i	i

Compound activity deposited in PubChem by several laboratories.
